Only some compounds are listed: those with a hit (about 12% of all), similar ones and a draw of the others.
G9a inh: blocks human histone lysine methyltransferase G9a; Q96KQ7; G9a H3K9 monomethylation, AlphaScreen, 2 h; Potency, µM (highest dose often 102 µM), hits mostly inhibitors; hit rate 8.8% among 350,000; further: nearly all actives have a fitted effect of over 75% in size
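Signal arises when biotinylated H3K9 peptide, once monomethylated, bridges streptavidin donor and antibody-captured acceptor beads. Enzyme at 20 nM was preincubated 15 min with test compounds; peptide 500 nM and SAM 20 uM then reacted for 2 h.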
BAZ2B block: inhibitors of human BAZ2B bromodomain; Q9UIF8; AlphaScreen BAZ2B-H3K14Ac peptide displacement; Potency, µM (series often up to 114 µM), actives largely listed as inhibitors; hit rate 4.4% among 360,000; further: nearly all actives have a fitted effect of over 60% in size
Target sequence (Q9UIF8 whole entry, looked up): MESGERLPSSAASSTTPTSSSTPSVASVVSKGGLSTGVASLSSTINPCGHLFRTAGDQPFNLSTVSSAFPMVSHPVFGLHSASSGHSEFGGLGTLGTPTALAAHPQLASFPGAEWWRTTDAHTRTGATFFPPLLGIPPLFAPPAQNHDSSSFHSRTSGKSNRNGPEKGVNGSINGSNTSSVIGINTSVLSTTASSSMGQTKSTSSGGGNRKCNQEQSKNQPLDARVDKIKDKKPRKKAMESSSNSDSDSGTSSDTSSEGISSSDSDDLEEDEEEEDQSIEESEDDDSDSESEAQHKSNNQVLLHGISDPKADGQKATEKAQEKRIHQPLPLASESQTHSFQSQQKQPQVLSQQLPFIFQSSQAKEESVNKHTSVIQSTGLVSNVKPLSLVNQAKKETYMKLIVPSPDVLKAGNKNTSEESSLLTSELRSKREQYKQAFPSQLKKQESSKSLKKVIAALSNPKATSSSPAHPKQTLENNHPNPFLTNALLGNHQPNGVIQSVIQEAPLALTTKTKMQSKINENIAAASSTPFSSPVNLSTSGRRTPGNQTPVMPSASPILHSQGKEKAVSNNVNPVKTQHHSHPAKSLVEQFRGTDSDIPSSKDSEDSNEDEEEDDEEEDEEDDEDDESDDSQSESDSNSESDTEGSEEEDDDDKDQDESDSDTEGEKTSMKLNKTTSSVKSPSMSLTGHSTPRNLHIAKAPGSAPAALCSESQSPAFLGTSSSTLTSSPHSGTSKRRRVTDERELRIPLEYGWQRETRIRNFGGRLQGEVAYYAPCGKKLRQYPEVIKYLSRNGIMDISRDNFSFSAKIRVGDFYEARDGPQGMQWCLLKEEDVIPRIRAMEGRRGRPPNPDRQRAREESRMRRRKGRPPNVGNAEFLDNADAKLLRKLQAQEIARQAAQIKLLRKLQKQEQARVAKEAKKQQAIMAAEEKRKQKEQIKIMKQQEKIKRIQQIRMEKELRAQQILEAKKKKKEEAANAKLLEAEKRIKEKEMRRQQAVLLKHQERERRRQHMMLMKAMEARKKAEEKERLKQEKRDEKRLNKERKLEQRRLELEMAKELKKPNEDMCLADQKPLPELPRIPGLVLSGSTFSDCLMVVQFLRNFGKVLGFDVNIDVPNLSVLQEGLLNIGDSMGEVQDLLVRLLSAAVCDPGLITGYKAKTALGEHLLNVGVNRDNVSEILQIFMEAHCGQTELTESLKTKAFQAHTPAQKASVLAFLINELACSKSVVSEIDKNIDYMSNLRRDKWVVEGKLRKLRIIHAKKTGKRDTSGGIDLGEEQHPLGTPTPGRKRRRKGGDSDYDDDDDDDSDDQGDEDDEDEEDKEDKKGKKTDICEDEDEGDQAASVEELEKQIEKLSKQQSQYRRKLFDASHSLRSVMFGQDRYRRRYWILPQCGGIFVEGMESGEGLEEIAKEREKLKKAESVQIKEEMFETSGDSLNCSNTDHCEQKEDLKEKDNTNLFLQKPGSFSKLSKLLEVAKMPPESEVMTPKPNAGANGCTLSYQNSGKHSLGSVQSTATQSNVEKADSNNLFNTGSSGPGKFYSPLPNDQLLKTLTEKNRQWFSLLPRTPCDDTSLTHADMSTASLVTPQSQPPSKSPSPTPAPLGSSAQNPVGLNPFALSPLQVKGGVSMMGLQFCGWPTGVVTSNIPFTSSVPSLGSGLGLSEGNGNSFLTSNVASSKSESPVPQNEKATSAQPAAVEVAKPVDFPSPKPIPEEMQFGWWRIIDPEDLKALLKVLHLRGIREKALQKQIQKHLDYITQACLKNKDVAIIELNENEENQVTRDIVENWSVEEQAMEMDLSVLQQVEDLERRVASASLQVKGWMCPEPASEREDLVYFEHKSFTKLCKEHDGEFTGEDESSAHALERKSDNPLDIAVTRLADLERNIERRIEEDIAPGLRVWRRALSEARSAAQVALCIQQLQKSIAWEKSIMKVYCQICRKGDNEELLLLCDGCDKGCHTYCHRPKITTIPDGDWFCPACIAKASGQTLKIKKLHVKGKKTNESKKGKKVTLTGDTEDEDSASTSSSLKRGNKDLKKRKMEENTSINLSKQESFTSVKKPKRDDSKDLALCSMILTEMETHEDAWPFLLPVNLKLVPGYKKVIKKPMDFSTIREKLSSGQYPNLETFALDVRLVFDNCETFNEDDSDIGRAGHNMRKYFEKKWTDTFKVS
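AlphaScreen displacement of biotin-H3(5-23)K14Ac peptide (50 nM final) from BAZ2B (50 nM final) in PBS pH 7.4, 0.01% Tween-20; complex preformed 30 min RT, then compounds (top 110 uM) 30 min RT, beads 20 min dark.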
HP1b chromo inh: HP1-beta chromodomain-methylated histone interaction inhibition. AID 540317. P83916. Potency, µM (series often up to 114 µM), hits mostly inhibitors. AlphaScreen HP1-beta / biotin-H3K9me3 peptide binding. hit rate 0.56% among 390,000; further: nearly all actives have a fitted effect of over 70% in size
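AlphaScreen: HP1-beta (50 nM) preformed 30 min with biotin-H3(1-18)K9me3 peptide (50 nM) in PBS pH 7.4, 0.01% Tween-20. Compound added for 30 min at RT, then streptavidin donor/nickel chelate acceptor beads (10 ug/mL) for 30 min.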
Sfp PPTase inh: blocks B. subtilis Sfp PPTase activity; Biochemical Sfp PPTase activity, qHTS; Potency, µM, usual class: inhibitors; hit rate 3.5% among 310,000;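 further: the enzyme is Sfp with the accession as filed and its product quenches rhodamine fluorescence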
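Step 1, compound plus 15 nM Sfp-PPTase, 15 min, room temperature. Step 2, add rhodamine-CoA (5 uM) and BHQ-2-YbbR (12.5 uM). Step 3, read 525/598 nm fluorescence at 0 and 30 min.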
L3MBTL1 inh: blocks human L3MBTL1; Q9Y468; AlphaScreen L3MBTL1–H3K9me1 peptide binding; Potency, µM (series often up to 57.1 µM), most hits filed as inhibitors; hit rate 0.66% among 230,000; AID 485360; further: nearly all actives have a fitted effect of over 60% in size
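L3MBTL1 (50 nM) pre-complexed 30 min with biotinylated H3(1-15)K9me1 peptide (75 nM), then compounds added for 30 min at room temperature; AlphaScreen streptavidin donor/nickel chelate acceptor beads (10 ug/mL final) read after 30 min dark incubation.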
JMJD2A Tudor inh: JMJD2A Tudor domain (human) inhibition; O75164; AlphaScreen JMJD2A-Tudor / H3K4me3 peptide binding; Potency, µM (titrated, usually from 114 µM), actives largely listed as inhibitors; hit rate 4.4% among 390,000; AID 504339; further: nearly all actives have a fitted effect of over 50% in size
Numbers stand for hits; [ ] = remark or other dose. The call rests on the fitted dose curve; in most records, active means well fitted curve in the direction sought with a large enough effect; inconclusive means small, poorly fitted or top-dose-only effect, or another doubt; inactive means no such curve, though single readings can be large; an effect the other way counts as inactive or inconclusive.

COc1ccc(NC(=O)Cn2nnc(C(=O)NCc3ccccc3Cl)c2N)cc1Cl was read as G9a inh inactive, BAZ2B block inactive, HP1b chromo inh inactive and JMJD2A Tudor inh inactive.
CC(=O)N1CCC(C(=O)Nc2nnc(C(C)C)s2)CC1 was read as HP1b chromo inh inactive and JMJD2A Tudor inh inactive.
For CN(CC(=O)Nc1cccc(F)c1)C(=O)c1cc(-c2cccs2)nn1-c1ccccc1 the results were G9a inh 50µM, BAZ2B block inconclusive, HP1b chromo inh inactive, L3MBTL1 inh inactive and JMJD2A Tudor inh inactive.
For O=C(c1ccccc1)C(Nc1ccccn1)c1ccccc1 (stereo not drawn) the results were G9a inh inactive, BAZ2B block inactive, HP1b chromo inh inactive, Sfp PPTase inh inactive, L3MBTL1 inh inactive and JMJD2A Tudor inh inactive.
CCOC(=O)c1c(C)[nH]c(CCC(=O)NCc2cc(OC)c(OC)c(OC)c2)c1C was read as G9a inh inactive, BAZ2B block inactive, HP1b chromo inh inactive and JMJD2A Tudor inh inactive.
Screening Cc1cccc(NC(=O)CSc2nc(=O)n(CCN3CCOCC3)c3c2CCC3)c1 returned G9a inh inactive, BAZ2B block inactive, HP1b chromo inh inactive and JMJD2A Tudor inh inactive.
For CC1(C)CC(=O)C(C(c2ccc(F)cc2)C2C(=O)CC(C)(C)CC2=O)C(=O)C1 the results were G9a inh inconclusive, BAZ2B block inactive, HP1b chromo inh inactive, Sfp PPTase inh inactive, L3MBTL1 inh inactive and JMJD2A Tudor inh inactive.
Cc1ccc(NC2CCCN(C(=O)C3CCCCC3)C2)cc1C (stereo not drawn) was read as BAZ2B block 79.4µM, HP1b chromo inh inactive, Sfp PPTase inh inactive and JMJD2A Tudor inh inactive.
Screening Cc1ccc(C)c(SCC(=O)OCC(=O)c2ccco2)c1 returned G9a inh inconclusive, BAZ2B block 50µM, HP1b chromo inh inconclusive, Sfp PPTase inh inactive, L3MBTL1 inh inconclusive and JMJD2A Tudor inh 79µM.
COc1ccc(-c2ccc(SCC(=O)c3ccccc3)nn2)cc1OC was read as G9a inh 50µM, BAZ2B block inactive, HP1b chromo inh inactive, Sfp PPTase inh inactive and JMJD2A Tudor inh inactive.
Cc1ccc(S(=O)(=O)Nc2nc(C)c(C(=O)NNS(=O)(=O)c3ccccc3)s2)cc1 was read as G9a inh 50µM, BAZ2B block inactive, HP1b chromo inh inactive, Sfp PPTase inh inactive, L3MBTL1 inh inactive and JMJD2A Tudor inh inactive.
Screening CCc1cccc(NC(=O)CN(C)S(=O)(=O)c2ccc3c(c2)n(C)c(=O)c(=O)n3C)c1 returned G9a inh inactive, BAZ2B block inactive, HP1b chromo inh inactive and JMJD2A Tudor inh inactive.
CCCCN(CC)CCNC(=O)Cn1cnc2sc(C)c(S(=O)(=O)N3CCN(c4ccccc4OC)CC3)c2c1=O was read as G9a inh inactive, BAZ2B block inactive, HP1b chromo inh inactive and JMJD2A Tudor inh inactive.
For CCOc1ccc(/C=C2\SC(=S)N(CCC(=O)Nc3cccc(C(=O)O)c3)C2=O)cc1 the results were G9a inh 79µM, BAZ2B block 50µM, HP1b chromo inh inconclusive, Sfp PPTase inh inactive and JMJD2A Tudor inh 35µM.
Screening CCOC(=O)C1(C)/C(=N/Nc2ccc(Cl)cc2)C(=O)C(=O)N1c1ccccc1 (stereo not drawn) returned G9a inh inconclusive, BAZ2B block 56µM, HP1b chromo inh inconclusive, Sfp PPTase inh inactive and JMJD2A Tudor inh 16µM.
Screening Cc1ccc(-c2nc3cc(C(C)C)ccc3o2)cc1NC(=O)c1cc2ccccc2o1 returned G9a inh inactive, BAZ2B block inactive, HP1b chromo inh inactive and JMJD2A Tudor inh inactive.
Screening COc1cc(CNCc2cccc3ccccc23)cc(OC)c1 returned G9a inh 50.1µM, BAZ2B block 50.1µM, HP1b chromo inh inactive, Sfp PPTase inh inactive, L3MBTL1 inh inactive and JMJD2A Tudor inh 25.1µM.
`Cc1ccc(O)c(CN(C)Cc2cc(C)ccc2O)c1` gave HP1b chromo inh inactive and JMJD2A Tudor inh inconclusive.
For COc1ccc(/C=N/N(Cc2ccccc2)c2ccccc2)cc1O the results were G9a inh 28µM, BAZ2B block 28µM, HP1b chromo inh 40µM, Sfp PPTase inh inactive, L3MBTL1 inh inconclusive and JMJD2A Tudor inh 10µM.
For CCCc1c(C(=O)NNc2ccc(C)cc2)cnn1-c1ccccc1 the results were G9a inh 4.47µM, BAZ2B block inconclusive, HP1b chromo inh inactive, Sfp PPTase inh inactive, L3MBTL1 inh inactive and JMJD2A Tudor inh inconclusive.
Cc1cccc(CS(=O)(=O)c2cn(CC(=O)N3CCOCC3)c3ccccc23)c1 was read as G9a inh 10µM, BAZ2B block inactive, HP1b chromo inh inactive, Sfp PPTase inh 50.1µM and JMJD2A Tudor inh inactive.
Cc1ccc(NC(=S)NNC(=S)NC2CCCCC2)cc1 was read as G9a inh inconclusive, BAZ2B block inactive, HP1b chromo inh inactive, Sfp PPTase inh 40µM and JMJD2A Tudor inh inconclusive.
Screening O=C(O)Cc1ccc(N=Cc2c(O)ccc3ccccc23)cc1 returned G9a inh 1.6µM, BAZ2B block inactive, HP1b chromo inh inactive, Sfp PPTase inh inactive, L3MBTL1 inh inactive and JMJD2A Tudor inh inactive.
CC(C)CCOc1cccc(C2c3c(oc4ccccc4c3=O)C(=O)N2CCCN2CCOCC2)c1 (stereo not drawn) was read as HP1b chromo inh inactive and JMJD2A Tudor inh inactive.
`O=C(Nc1ccc(Br)cc1F)c1cc(S(=O)(=O)NCc2ccc(F)cc2)ccc1F` gave G9a inh inactive, BAZ2B block inactive, HP1b chromo inh inactive and JMJD2A Tudor inh inactive.
`O=C1c2ccccc2NC2(CCCC2)N1O` gave G9a inh 35.5µM, BAZ2B block inactive, HP1b chromo inh inactive, Sfp PPTase inh inconclusive and JMJD2A Tudor inh inactive.
`O=C(NNc1ccc(F)cc1F)c1cccs1` gave HP1b chromo inh inactive and JMJD2A Tudor inh inactive.
NC(=O)[C@@H]1CCCCNc2c(F)cc([N+](=O)[O-])cc2C(=O)N[C@@H](CCCN=C(N)N)C(=O)NCC(=O)N1 was read as G9a inh inactive, BAZ2B block inactive, HP1b chromo inh inactive, Sfp PPTase inh inactive, L3MBTL1 inh inactive and JMJD2A Tudor inh inactive.
`COc1ccc(CCC(C)Nc2ccccc2F)cc1` (stereo not drawn) gave G9a inh inactive, BAZ2B block inactive, HP1b chromo inh inactive, Sfp PPTase inh inactive, L3MBTL1 inh inactive and JMJD2A Tudor inh inactive.
For Cc1ccc(OCCCCN2CCC(C)CC2)cc1 the results were G9a inh inactive, BAZ2B block 50µM, HP1b chromo inh inconclusive, Sfp PPTase inh inactive and JMJD2A Tudor inh 3.2µM.
